This note sets out measurements from the supplement of paper PMC8728848.

Common to all, as to experiment: glycan array binding signal (z-score within array); higher = stronger binding
What all share (details): glycan notation: IUPAC condensed, linker removed

Experiment [1] relates to Neu5Ac(a2-6)Gal(b1-4)GlcNAc(b1-3)[Neu5Ac(a2-6)Gal(b1-4)GlcNAc(b1-6)]GalNAc. The method in brief:
(§1)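 The binding signal is a Z-score computed within each array and averaged over linkers. Arrays of the same protein sequence at different concentrations or buffers were also averaged together. Data originate from 3228 arrays in the Consortium for Functional Glycomics database, kept only where the protein sequence was available.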

Experiment [2] relates to Neu5Ac(a2-6)Gal(b1-4)GlcNAc6S. The method in brief:
as §1

Experiment [3] concerns Neu5Ac(a2-6)Gal. The method, boiled down: as §1
The subject of experiment [4] is Neu5Ac(a2-8)Neu5Ac(a2-3)Gal(b1-3)GalNAc(b1-4)[Neu5Ac(a2-3)]Gal(b1-4)Glc. The method in brief:
as §1

Experiment [5] concerns Neu5Ac(a2-6)Gal(b1-4)GlcNAc(b1-6)[Gal(b1-3)GlcNAc(b1-3)]Gal(b1-4)Glc. The method in brief: as §1
For experiment [6], the system named is Neu5Ac(a2-6)Gal(b1-4)GlcNAc. The method, boiled down:
as §1

Experiment [7] relates to Neu5Ac(a2-6)GalNAc(b1-4)GlcNAc. The method in brief: as §1
The test system of experiment [8] is Neu5Ac(a2-6)GlcNAc(b1-4)GlcNAc. The method, boiled down:
as §1

The test system of experiment [9] is Neu5Ac(a2-8)Neu5Ac(a2-3)Gal(b1-3)GalNAc(b1-4)[Neu5Ac(a2-8)Neu5Ac(a2-3)]Gal(b1-4)Glc. The method in brief: as §1
In experiment [10] the test system is Neu5Ac(a2-8)Neu5Ac(a2-3)Gal(b1-4)GlcNAc. The method, boiled down: as §1

About 410 targets per protein were measured; listed, in parts, are those with the strongest signals and a random draw of the rest.

With “AgI/II Vhelical-GFP (Streptococcus mutans)”, the “glycan array binding signal (z-score)” value is -0.298 in experiment [1], -0.076 in experiment [2], -0.257 in experiment [3] and -0.253 in [4].

Turning to Epa22, the “glycan array binding signal (z-score)” value is 0.104 in experiment [5], -0.607 in experiment [6], -0.394 in experiment [7] and -0.046 in [8].

With MIC3-MAR1b (Eimeria tenella), B6VCV4, the “glycan array binding signal (z-score)” value in [5] was 1.38.

For the substance LcI (Legionella pneumophila), in experiment [7], the “glycan array binding signal (z-score)” value is -0.669.

For Actinohivin (Actinomycete K97), the results for the “glycan array binding signal (z-score)” value in experiment [2], in [7] and in [3] were -0.199, -0.197 and -0.147, respectively.

For BambL (Burhholderia ambifaria), Q0B4G1, in experiment [9], the “glycan array binding signal (z-score)” value was -0.308.

“SpGH101 (Streptococcus pneumoniae), Q8DR60”: in experiment [6], the “glycan array binding signal (z-score)” value was -0.172.

As to MIC3-MAR5 (Eimeria tenella), B6VCV4, in [4], the “glycan array binding signal (z-score)” value stood at 3.86.

As to AgI/IIC123-GFP (Streptococcus mutans), the “glycan array binding signal (z-score)” value in [10] is -0.506.
